Measurements published in the supplement of paper PMC7411054.
Structures can show the parent of a compound that is named as a salt.

What was measured:
Settings in all cases: treatment time: 24 h
A549-ACTB-RAB5A [1] = assay: phenotypically active (imaging signature differs from DMSO and reproducible) at any of 0.3-9 uM (binary (1 = active, 0 = inactive)); higher = active
Procedure, shortened: (§1)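 The reporter lines, fifteen in total and built by gene editing in A549, HepG2 and WPMY1 cells, used BFP for segmentation alongside GFP and RFP/FusionRed markers. Each was treated at 0.3, 1, 3 or 9 µM for 24 h in four wells and then imaged live, with live-cell features normalised to solvent control wells. Deviation meant ≥3 of 4 wells beyond the 95th percentile of control Euclidean distances; reproducibility meant a median replicate Pearson correlation above the 95th percentile of non-replicates. Only conditions meeting both were scored as phenotypically active.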

A549-CANX-COX4 [2] = assay: as above
Procedure, shortened: as §1

A549-GM130-SQSTM1 [3] = assay: as above
Procedure, shortened: as §1

A549-TP53BP1-CLTA [4] = assay: as above
Procedure, shortened: as §1

A549-TUBA1B-RELA = assay: as above
Procedure, shortened: as §1

HepG2-ACTB-RAB5A [5] = assay: as above
Procedure, shortened: as §1

HepG2-CANX-COX4 = assay: as above
Procedure, shortened: as §1

HepG2-GM130-SQSTM1 = assay: as above
Procedure, shortened: as §1

HepG2-TP53BP1-CLTA = assay: as above
Procedure, shortened: as §1

HepG2-TUBA1B-RELA = assay: as above
Procedure, shortened: as §1

WPMY1-ACTB-RAB5A = assay: as above
Procedure, shortened: as §1

WPMY1-CANX-COX4 = assay: as above
Procedure, shortened: as §1

WPMY1-GM130-SQSTM1 = assay: as above
Procedure, shortened: as §1

WPMY1-TP53BP1-CLTA = assay: as above
Procedure, shortened: as §1

WPMY1-TUBA1B-RELA = assay: as above
Procedure, shortened: as §1

A549-ACTB-RAB5A [6] = assay: lowest phenotypically active concentration; higher = less potent
Procedure, shortened: as §1

A549-CANX-COX4 [7] = assay: as above
Procedure, shortened: as §1

A549-GM130-SQSTM1 [8] = assay: as above
Procedure, shortened: as §1

A549-TP53BP1-CLTA [9] = assay: as above
Procedure, shortened: as §1

HepG2-ACTB-RAB5A [10] = assay: as above
Procedure, shortened: as §1

Structure (SMILES)	phenotypically active (A549-ACTB-RAB5A [1])	phenotypically active (A549-CANX-COX4 [2])	phenotypically active (A549-GM130-SQSTM1 [3])	phenotypically active (A549-TP53BP1-CLTA [4])	phenotypically active (A549-TUBA1B-RELA)	phenotypically active (HepG2-ACTB-RAB5A [5])	phenotypically active (HepG2-CANX-COX4)	phenotypically active (HepG2-GM130-SQSTM1)	phenotypically active (HepG2-TP53BP1-CLTA)	phenotypically active (HepG2-TUBA1B-RELA)	phenotypically active (WPMY1-ACTB-RAB5A)	phenotypically active (WPMY1-CANX-COX4)	phenotypically active (WPMY1-GM130-SQSTM1)	phenotypically active (WPMY1-TP53BP1-CLTA)	phenotypically active (WPMY1-TUBA1B-RELA)	lowest phenotypically active concentration (A549-ACTB-RAB5A [6]) [µM]	lowest phenotypically active concentration (A549-CANX-COX4 [7]) [µM]	lowest phenotypically active concentration (A549-GM130-SQSTM1 [8]) [µM]	lowest phenotypically active concentration (A549-TP53BP1-CLTA [9]) [µM]	lowest phenotypically active concentration (HepG2-ACTB-RAB5A [10]) [µM]
C[N+]1([O-])[C@@H]2C[C@@H](OC(=O)[C@H](CO)c3ccccc3)C[C@H]1[C@@H]1O[C@@H]12 (stereo partly specified) [Genoscopolamine HBr]	0 (inactive)	0 (inactive)	0 (inactive)	0 (inactive)	0 (inactive)	0 (inactive)	0 (inactive)	0 (inactive)	0 (inactive)	0 (inactive)	0 (inactive)	0 (inactive)	0 (inactive)	0 (inactive)	0 (inactive)					
C[C@]12C/C(=C\O)C(=O)C[C@@H]1CC[C@@H]1[C@@H]2CC[C@@]2(C)[C@H]1CC[C@]2(C)O [oxymetholone]	1 (active)	0 (inactive)	0 (inactive)	0 (inactive)	0 (inactive)	0 (inactive)	0 (inactive)	0 (inactive)	0 (inactive)	0 (inactive)	0 (inactive)	0 (inactive)	0 (inactive)	0 (inactive)	0 (inactive)	9				
CC(=O)O[C@H]1C[C@@H]2CC[C@@H]3[C@H](CC[C@@]4(C)[C@H]3C[C@H]([N+]3(C)CCCCC3)[C@@H]4OC(C)=O)[C@@]2(C)C[C@@H]1[N+]1(C)CCCCC1 [pancuronium]	0 (inactive)	0 (inactive)	0 (inactive)	0 (inactive)	0 (inactive)	0 (inactive)	0 (inactive)	0 (inactive)	0 (inactive)	0 (inactive)	0 (inactive)	0 (inactive)	0 (inactive)	0 (inactive)	0 (inactive)					
Cc1sc2c(c1C)C(c1ccc(Cl)cc1)=N[C@@H](CC(=O)OC(C)(C)C)c1nnc(C)n1-2	1 (active)	1 (active)	1 (active)	1 (active)	1 (active)	1 (active)	1 (active)	1 (active)	1 (active)	1 (active)	1 (active)	1 (active)	1 (active)	1 (active)	1 (active)	≤ 0.3	≤ 0.3	≤ 0.3	≤ 0.3	≤ 0.3
CCN1C[C@]2(COC)CC[C@H](OC)[C@]34[C@@H]5C[C@H]6[C@H](OC)[C@@H]5[C@@]5(C[C@@H]6OC)OCO[C@@]5([C@H]13)[C@@H](O)[C@H]24 [Delcorine]	0 (inactive)	0 (inactive)	0 (inactive)	0 (inactive)	0 (inactive)	0 (inactive)	0 (inactive)	0 (inactive)	0 (inactive)	0 (inactive)	0 (inactive)	0 (inactive)	0 (inactive)	0 (inactive)	0 (inactive)					
O=C1CCC[C@@H]2[C@H]3CCCN4CCC[C@@H](CN12)[C@@H]34 [Matrine]	0 (inactive)	0 (inactive)	0 (inactive)	0 (inactive)	0 (inactive)	0 (inactive)	0 (inactive)	0 (inactive)	0 (inactive)	0 (inactive)	0 (inactive)	0 (inactive)	0 (inactive)	0 (inactive)	0 (inactive)					
Cc1ccc(C[N+](C)(C)C)o1 [5-Methylfurmethiodide]	0 (inactive)	0 (inactive)	0 (inactive)	0 (inactive)	0 (inactive)	0 (inactive)	0 (inactive)	0 (inactive)	0 (inactive)	0 (inactive)	0 (inactive)	0 (inactive)	0 (inactive)	0 (inactive)	0 (inactive)					
CC(C)[C@@]1(NC(=O)[C@@H]2C[C@@H]3c4cccc5[nH]cc(c45)C[C@H]3N(C)C2)O[C@@]2(O)[C@@H]3CCCN3C(=O)[C@H](Cc3ccccc3)N2C1=O [Dihydroergocristine mesylate]	1 (active)	1 (active)	1 (active)	1 (active)	1 (active)	1 (active)	1 (active)	1 (active)	1 (active)	1 (active)	1 (active)	1 (active)	1 (active)	1 (active)	1 (active)	9	9	9	9	3
CCN1C[C@]2(COC)CC[C@H](O)[C@]34[C@@H]5C[C@H]6[C@H](OC)[C@@H]5[C@](O)(C[C@@H]6OC)[C@](O)([C@H]13)[C@@H](OC)[C@H]24 [Delsoline]	0 (inactive)	0 (inactive)	0 (inactive)	0 (inactive)	0 (inactive)	0 (inactive)	0 (inactive)	0 (inactive)	0 (inactive)	0 (inactive)	0 (inactive)	0 (inactive)	0 (inactive)	0 (inactive)	0 (inactive)					
CC(C)N(CCC(C(N)=O)(c1ccccc1)c1ccccn1)C(C)C (stereo unspecified) [disopyramide]	0 (inactive)	0 (inactive)	0 (inactive)	0 (inactive)	0 (inactive)	0 (inactive)	0 (inactive)	0 (inactive)	0 (inactive)	0 (inactive)	0 (inactive)	0 (inactive)	0 (inactive)	0 (inactive)	0 (inactive)					
CC[N+](CC)(CCCNC1=CC(=O)C(NCCC[N+](CC)(CC)Cc2ccccc2)=CC1=O)Cc1ccccc1 [Benzoquinonium dibromide]	0 (inactive)	0 (inactive)	0 (inactive)	0 (inactive)	0 (inactive)	0 (inactive)	0 (inactive)	0 (inactive)	0 (inactive)	0 (inactive)	0 (inactive)	0 (inactive)	0 (inactive)	0 (inactive)	0 (inactive)					
